Source: PubChem BioAssay (NCI)
The panel holds about 79,000 compounds, 15% with a hit somewhere; the sample as a whole holds those more often. Activity calls are given as the source filed them. Rule as the data show it: active = growth inhibition above about 70%; inactive = the rest.

What was measured:
[1] = NCI Yeast Anticancer Drug Screen. Data for the rad52 strain (AID 147);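 also: 0% = growth of vehicle-treated control cultures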; settings: S. cerevisiae rad52 mutant growth inhibition, stronger effect = higher value
Outline: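 The repair-mutant yeast strain was incubated with compounds, then growth was read and inhibition derived relative to vehicle.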

[2] = NCI Yeast Anticancer Drug Screen. Data for the wt1 strain (AID 149);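 also: 0% = growth of vehicle-treated wt1 cultures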; settings: S. cerevisiae wt1 strain (SPY 50644) growth inhibition, stronger effect = higher value
Outline: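 wt1 strain grown with compound or vehicle; inhibition taken from the growth difference.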

[3] = NCI Yeast Anticancer Drug Screen. Data for the rad50EPP+ strain (AID 151);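 also: 0% = growth of vehicle-treated control cultures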; settings: S. cerevisiae rad50 mutant strain, stronger effect = higher value
Outline: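 Vehicle-normalised growth inhibition; rad50EPP+ yeast strain, altered in DNA damage repair, compound-treated.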

[4] = NCI Yeast Anticancer Drug Screen. Data for the mgt1 strain (AID 153); settings: S. cerevisiae mgt1 mutant growth inhibition, stronger effect = higher value
Outline: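 Vehicle-normalized growth inhibition is determined in mgt1 yeast, a strain selected for a defined alteration in DNA repair or cell cycle control.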

[5] = NCI Yeast Anticancer Drug Screen. Data for the rad50 strain (AID 155);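 also: 0% = growth of vehicle-only cultures of the same strain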; settings: S. cerevisiae rad50 strain growth inhibition, stronger effect = higher value
Outline: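 DNA repair mutant yeast, compound exposure, growth read-out; inhibition is taken relative to vehicle.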

[6] = NCI Yeast Anticancer Drug Screen. Data for the mec2-1 strain (AID 157); settings: S. cerevisiae mec2-1 strain, stronger effect = higher value
Outline: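 Mutant yeast (mec2-1) grown with compound; growth inhibition relative to vehicle control reported.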

[7] = NCI Yeast Anticancer Drug Screen. Data for the rad14 strain (AID 159);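 also: 0% = growth of vehicle-treated control cultures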; settings: S. cerevisiae rad14 strain growth inhibition, stronger effect = higher value
Outline: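 DNA repair-defective yeast, compound-exposed; % growth inhibition derived by comparison with vehicle-treated controls.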

[8] = NCI Yeast Anticancer Drug Screen. Data for the sgs1 mgt1 strain (AID 161);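 also: 0% = growth of cultures given vehicle only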; settings: S. cerevisiae sgs1 mgt1 strain, stronger effect = higher value
Outline: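 Percent growth inhibition was derived by comparing compound-exposed mutant yeast with vehicle-exposed cultures. The strain carries alterations in DNA damage repair.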

[9] = NCI Yeast Anticancer Drug Screen. Data for the CLN2oe strain (AID 163);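 also: 0% = growth of vehicle-only control cultures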; settings: S. cerevisiae CLN2oe strain, stronger effect = higher value
Outline: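 Compounds are applied to yeast harbouring a defined cell-cycle control change; reduced growth compared with vehicle-treated controls gives the value.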

[10] = NCI Yeast Anticancer Drug Screen. Data for the cln2 rad14 strain (AID 165);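 also: 0% = growth equal to vehicle treated cultures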; settings: S. cerevisiae cln2 rad14 strain, stronger effect = higher value
Outline: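 Readout is yeast growth inhibition versus vehicle-treated controls, using a strain with cln2 and rad14 alterations exposed to compound.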

[11] = NCI Yeast Anticancer Drug Screen. Data for the bub3 strain (AID 167); settings: S. cerevisiae bub3 mutant strain, stronger effect = higher value
Outline: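 In this screen, a yeast mutant lacking normal mitotic checkpoint function is challenged with compound. Relative growth versus vehicle gives the inhibition value.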

[12] = NCI Yeast Anticancer Drug Screen. Data for the wt2 strain (AID 169);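 also: 0% = growth of vehicle-treated yeast cultures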; settings: S. cerevisiae wt2 strain growth inhibition, stronger effect = higher value
Outline: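 Against vehicle-treated controls, the growth of yeast exposed to each compound was compared, and the inhibition was recorded.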

[13] = NCI Yeast Anticancer Drug Screen. Data for the mlh1 strain (AID 171);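 also: 0% = growth of vehicle-treated control cultures of the same strain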; settings: S. cerevisiae mlh1 strain growth inhibition, stronger effect = higher value
Outline: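 Measured: yeast growth. Reference: vehicle-treated controls. Organism: strain with a defined alteration affecting DNA damage repair or cell cycle control, treated with compound.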

[14] = NCI Yeast Anticancer Drug Screen. Data for the sgs1 strain (AID 173);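 also: 0% = growth of vehicle-only control cultures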; settings: S. cerevisiae sgs1 mutant, stronger effect = higher value
Outline: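 Each compound was added to cultures of the altered yeast strain. Growth was recorded, and inhibition was derived by comparison with vehicle controls.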

[15] = NCI Yeast Anticancer Drug Screen. Data for the mlh1 rad18 strain (AID 175); settings: S. cerevisiae mlh1 rad18 strain growth inhibition, stronger effect = higher value
Outline: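 Genetically defined yeast (DNA repair-deficient) exposed to compounds; growth inhibition determined relative to vehicle.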

[16] = NCI Yeast Anticancer Drug Screen. Data for the rad18 strain (AID 177); settings: S. cerevisiae rad18 mutant growth inhibition, stronger effect = higher value
Outline: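 Vehicle-treated cultures served as the baseline for scoring compound-induced growth inhibition in DNA-repair-mutant yeast.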

[17] = at 5.0 µM (retest, dose inferred, filed as 0.5)
[18] = at 50.0 µM (retest, dose inferred, filed as 5.0)

Measured: growth inhibition

COc1ccc2nc3cccc([N+](=O)[O-])c3c(NCCN(CCO)CCO)c2c1
inactive: [2]; at 1.2 µM -2% | [2]; at 3.7 µM 6% | [2]; at 11.0 µM 31% | [3]; at 1.2 µM 3% | [3]; at 3.7 µM 13% | [3]; at 11.0 µM 44% | [4]; at 1.2 µM -3% | [4]; at 3.7 µM 2% | [4]; at 11.0 µM 29% | [5]; at 1.2 µM 43% | [5]; [17] 42% | [6]; at 1.2 µM 14% | [6]; [17] 13% | [8]; at 50.0 µM 69.5% | [9]; at 1.2 µM -5% | [9]; at 3.7 µM -5% | [9]; at 11.0 µM 11% | [9]; at 33.0 µM 61% | [11]; at 1.2 µM -13% | [11]; at 3.7 µM -18% | [11]; [17] -41% | [11]; at 11.0 µM -2% | [11]; at 33.0 µM 52% | [11]; at 50.0 µM 43.6% | [12]; at 1.2 µM -2% | [12]; at 3.7 µM -1% | [12]; at 11.0 µM 11% | [12]; at 33.0 µM 53% | [13]; at 1.2 µM 5% | [13]; at 3.7 µM 25% | [13]; at 11.0 µM 61% | [15]; [17] 68%
active: [1]; at 1.2 µM 75% | [1]; at 3.7 µM 92% | [1]; at 11.0 µM 94% | [1]; at 33.0 µM 96% | [1]; at 100.0 µM 96% | [2]; at 33.0 µM 73% | [2]; at 100.0 µM 77% | [3]; at 33.0 µM 78% | [3]; at 100.0 µM 94% | [4]; at 33.0 µM 71% | [4]; at 100.0 µM 75% | [5]; at 3.7 µM 81% | [5]; at 11.0 µM 91% | [5]; at 33.0 µM 94% | [5]; [18] 96% | [5]; at 50.0 µM 81.2% | [5]; at 100.0 µM 94% | [6]; at 3.7 µM 82% | [6]; at 11.0 µM 95% | [6]; at 33.0 µM 97% | [6]; [18] 97% | [6]; at 50.0 µM 86.2% | [6]; at 100.0 µM 97% | [7]; at 1.2 µM 84% | [7]; at 3.7 µM 96% | [7]; at 11.0 µM 98% | [7]; at 33.0 µM 98% | [7]; at 100.0 µM 98% | [8]; [17] 78% | [8]; [18] 94% | [9]; at 100.0 µM 91% | [10]; [17] 81% | [10]; [18] 96% | [10]; at 50.0 µM 83.2% | [11]; [18] 86% | [11]; at 100.0 µM 96% | [12]; at 100.0 µM 93% | [13]; at 33.0 µM 84% | [13]; at 100.0 µM 86% | [14]; at 1.2 µM 80% | [14]; at 3.7 µM 90% | [14]; at 11.0 µM 93% | [14]; at 33.0 µM 95% | [14]; at 100.0 µM 96% | [15]; [18] 97% | [15]; at 50.0 µM 74.5% | [16]; at 1.2 µM 94% | [16]; at 3.7 µM 96% | [16]; at 11.0 µM 96% | [16]; at 33.0 µM 95% | [16]; at 100.0 µM 95%

CC[C@@]1(O)C(=O)OCc2c1cc1n(c2=O)Cc2cc3c(N)cccc3nc2-1
inactive: [1]; at 1.2 µM 54% | [2]; at 1.2 µM 22% | [2]; at 3.7 µM 13% | [2]; at 11.0 µM 7% | [2]; at 33.0 µM 8% | [2]; at 100.0 µM -1% | [3]; at 1.2 µM 13% | [3]; at 3.7 µM 30% | [3]; at 11.0 µM 53% | [3]; at 33.0 µM 54% | [3]; at 100.0 µM 52% | [4]; at 1.2 µM 4% | [4]; at 3.7 µM -3% | [4]; at 11.0 µM 9% | [4]; at 33.0 µM 2% | [4]; at 100.0 µM 5% | [6]; at 1.2 µM -7% | [6]; at 3.7 µM -1% | [6]; [17] 2% | [6]; at 11.0 µM 18% | [6]; at 33.0 µM 23% | [6]; [18] 5% | [6]; at 50.0 µM 36.7% | [6]; at 100.0 µM 30% | [7]; at 1.2 µM -20% | [7]; at 3.7 µM -29% | [7]; at 11.0 µM -25% | [7]; at 33.0 µM -24% | [7]; at 100.0 µM -33% | [8]; [17] 1% | [8]; [18] 14% | [8]; at 50.0 µM 19.9% | [9]; at 1.2 µM 25% | [9]; at 3.7 µM 23% | [9]; at 11.0 µM 25% | [9]; at 33.0 µM 22% | [9]; at 100.0 µM 13% | [10]; [17] 35% | [10]; [18] -11% | [10]; at 50.0 µM -8.35% | [11]; at 1.2 µM -28% | [11]; at 3.7 µM -32% | [11]; [17] -1% | [11]; at 11.0 µM -26% | [11]; at 33.0 µM -7% | [11]; [18] 1% | [11]; at 50.0 µM -0.65% | [11]; at 100.0 µM -30% | [12]; at 1.2 µM -16% | [12]; at 3.7 µM -9% | [12]; at 11.0 µM -8% | [12]; at 33.0 µM -3% | [12]; at 100.0 µM -16% | [13]; at 1.2 µM 1% | [13]; at 3.7 µM 6% | [13]; at 11.0 µM 11% | [13]; at 33.0 µM 16% | [13]; at 100.0 µM 2% | [14]; at 1.2 µM 0% | [14]; at 3.7 µM -2% | [14]; at 11.0 µM 5% | [14]; at 33.0 µM 5% | [14]; at 100.0 µM 8% | [15]; [17] -6% | [15]; [18] 1% | [15]; at 50.0 µM 5.1% | [16]; at 1.2 µM -10% | [16]; at 3.7 µM -11% | [16]; at 11.0 µM -13% | [16]; at 33.0 µM -15% | [16]; at 100.0 µM -23%
active: [1]; at 3.7 µM 79% | [1]; at 11.0 µM 85% | [1]; at 33.0 µM 82% | [1]; at 100.0 µM 75% | [5]; at 1.2 µM 70% | [5]; at 3.7 µM 87% | [5]; [17] 81% | [5]; at 11.0 µM 88% | [5]; at 33.0 µM 86% | [5]; [18] 84% | [5]; at 50.0 µM 88% | [5]; at 100.0 µM 83%
